PubChem BioAssay AID1159580 (chemical genetic matrix, 2015)
In all, about 5,500 compounds went through this assay and about 2,000 (36%) were called active. Another 18% or so got no clear call; they are omitted. Cut-off read from the data, not from the text of the source: active = normalized growth mostly below about 0.91 (no sharp cut-off); inconclusive = no clear call, values can overlap the other calls; inactive = mostly above about 0.92. The list shows a part of the results.

Assay: chemical genetic growth profiling, strain panel (AID 1159580);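 note: tested at 20 µM; growth read once vehicle control cultures reached saturation at 30 °C; 1 = growth at the plate median or of vehicle wells; lower values mean less growth of the strain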
Conditions: growth OD

Measured: normalized growth

Cc1cc(C)nc(NS(=O)(=O)c2ccc(N)cc2)n1
inactive: S. cerevisiae deletion strains, locus YJR066W, strain TOR1, stronger effect = lower value 0.929 | S. cerevisiae deletion strains, locus YJR075W, strain HOC1, stronger effect = lower value 0.98 | S. cerevisiae deletion strains, locus YKL009W, strain mrt4, stronger effect = lower value 0.961 | S. cerevisiae deletion strains, locus YKL068W, stronger effect = lower value 0.982 | S. cerevisiae deletion strains, locus YKL085W, strain MDH1 (second series), stronger effect = lower value 0.971 | S. cerevisiae deletion strains, locus YKL085W, strain MDH1, stronger effect = lower value 0.971 | S. cerevisiae deletion strains, locus YKL160W, strain elf1, stronger effect = lower value 1 | S. cerevisiae deletion strains, locus YKL190W, strain CNB1, stronger effect = lower value 1 | S. cerevisiae deletion strains, locus YKR001C, strain vps1, stronger effect = lower value 0.98 | S. cerevisiae deletion strains, locus YKR026C, strain gcn3, stronger effect = lower value 0.985 | S. cerevisiae deletion strains, locus YKR091W, strain srl3, stronger effect = lower value 0.958 | S. cerevisiae deletion strains, locus YLL001W, strain dnm1, stronger effect = lower value 1.03 | S. cerevisiae deletion strains, locus YLL026W, stronger effect = lower value 0.993 | S. cerevisiae deletion strains, locus YLL041C, strain sdh2, stronger effect = lower value 0.975 | S. cerevisiae deletion strains, locus YLR027C, strain aat2, stronger effect = lower value 0.985 | S. cerevisiae deletion strains, locus YLR039C, strain RIC1, stronger effect = lower value 0.981 | S. cerevisiae deletion strains, locus YLR058C, strain SHM2, stronger effect = lower value 0.986 | S. cerevisiae deletion strains, locus YLR102C, strain apc9, stronger effect = lower value 0.984 | S. cerevisiae deletion strains, locus YLR113W, strain HOG1, stronger effect = lower value 0.975 | S. cerevisiae deletion strains, locus YLR221C, strain rsa3, stronger effect = lower value 0.958 | S. cerevisiae deletion strains, locus YLR258W, strain gsy2, stronger effect = lower value 0.977 | S. cerevisiae deletion strains, locus YLR262C, strain YPT6 (second series), stronger effect = lower value 0.972 | S. cerevisiae deletion strains, locus YLR262C, strain YPT6, stronger effect = lower value 0.986 | S. cerevisiae deletion strains, locus YLR268W, strain sec22, stronger effect = lower value 0.952 | S. cerevisiae deletion strains, locus YLR320W, strain mms22, stronger effect = lower value 0.957 | S. cerevisiae deletion strains, locus YLR330W, strain CHS5, stronger effect = lower value 0.988 | S. cerevisiae deletion strains, locus YLR342W, strain FKS1 (second series), stronger effect = lower value 0.999 | S. cerevisiae deletion strains, locus YLR342W, strain FKS1, stronger effect = lower value 0.996 | S. cerevisiae deletion strains, locus YLR357W, strain rsc2, stronger effect = lower value 0.975 | S. cerevisiae deletion strains, locus YLR370C, strain arc18, stronger effect = lower value 0.984 | S. cerevisiae deletion strains, locus YLR371W, strain rom2, stronger effect = lower value 0.961 | S. cerevisiae deletion strains, locus YLR384C, strain iki3, stronger effect = lower value 0.985 | S. cerevisiae deletion strains, locus YLR418C, strain cdc73, stronger effect = lower value 1.02 | S. cerevisiae deletion strains, locus YML016C, strain PPZ1, stronger effect = lower value 0.995 | S. cerevisiae deletion strains, locus YML032C, strain rad52, stronger effect = lower value 0.98 | S. cerevisiae deletion strains, locus YML120C, strain ndi1, stronger effect = lower value 0.976 | S. cerevisiae deletion strains, locus YML124C, strain tub3, stronger effect = lower value 0.981 | S. cerevisiae deletion strains, locus YMR058W, strain fet3, stronger effect = lower value 0.986 | S. cerevisiae deletion strains, locus YMR078C, strain ctf18, stronger effect = lower value 0.98 | S. cerevisiae deletion strains, locus YMR125W, strain sto1, stronger effect = lower value 0.947 | S. cerevisiae deletion strains, locus YMR129W, stronger effect = lower value 0.974 | S. cerevisiae deletion strains, locus YMR205C, strain PFK2, stronger effect = lower value 0.988 | S. cerevisiae deletion strains, locus YMR223W, strain ubp8, stronger effect = lower value 1.02 | S. cerevisiae deletion strains, locus YMR231W, strain pep5, stronger effect = lower value 1.02 | S. cerevisiae deletion strains, locus YMR307W, strain GAS1, stronger effect = lower value 1.02 | S. cerevisiae deletion strains, locus YNL067W, strain RPL9B, stronger effect = lower value 0.996 | S. cerevisiae deletion strains, locus YNL071W, strain lat1, stronger effect = lower value 0.973 | S. cerevisiae deletion strains, locus YNL128W, strain TEP1, stronger effect = lower value 0.97 | S. cerevisiae deletion strains, locus YNL183C, strain NPR1, stronger effect = lower value 0.967 | S. cerevisiae deletion strains, locus YNL209W, strain ssb2, stronger effect = lower value 0.975 | S. cerevisiae deletion strains, locus YNL233W, strain BNI4, stronger effect = lower value 0.997 | S. cerevisiae deletion strains, locus YNL248C, strain rpa49, stronger effect = lower value 0.909 | S. cerevisiae deletion strains, locus YNL250W, strain rad50, stronger effect = lower value 0.986 | S. cerevisiae deletion strains, locus YNL271C, strain bni1, stronger effect = lower value 0.993 | S. cerevisiae deletion strains, locus YNL298W, strain CLA4, stronger effect = lower value 0.963 | S. cerevisiae deletion strains, locus YNL307C, strain MCK1, stronger effect = lower value 0.978 | S. cerevisiae deletion strains, locus YNL322C, strain KRE1 (second series), stronger effect = lower value 0.971 | S. cerevisiae deletion strains, locus YNL322C, strain KRE1, stronger effect = lower value 0.997 | S. cerevisiae deletion strains, locus YNR049C, strain mso1, stronger effect = lower value 0.963 | S. cerevisiae deletion strains, locus YNR052C, strain pop2, stronger effect = lower value 0.97 | S. cerevisiae deletion strains, locus YOL006C, strain TOP1, stronger effect = lower value 1.07 | S. cerevisiae deletion strains, locus YOL012C, strain htz1 1.13 | S. cerevisiae deletion strains, locus YOL147C, strain pex11, stronger effect = lower value 0.991 | S. cerevisiae deletion strains, locus YOR001W, strain rrp6, stronger effect = lower value 1 | S. cerevisiae deletion strains, locus YOR061W, strain CKA2, stronger effect = lower value 1 | S. cerevisiae deletion strains, locus YOR069W, strain VPS5, stronger effect = lower value 0.988 | S. cerevisiae deletion strains, locus YOR070C, strain gyp1, stronger effect = lower value 0.98 | S. cerevisiae deletion strains, locus YOR080W, strain dia2, stronger effect = lower value 0.983 | S. cerevisiae deletion strains, locus YOR083W, strain WHI5, stronger effect = lower value 0.983 | S. cerevisiae deletion strains, locus YOR106W, strain vam3, stronger effect = lower value 1.02 | S. cerevisiae deletion strains, locus YOR136W, strain idh2, stronger effect = lower value 0.996 | S. cerevisiae deletion strains, locus YOR144C, strain elg1, stronger effect = lower value 0.991 | S. cerevisiae deletion strains, locus YOR184W, strain ser1, stronger effect = lower value 0.979 | S. cerevisiae deletion strains, locus YOR231W, strain MKK1, stronger effect = lower value 0.995 | S. cerevisiae deletion strains, locus YOR265W, strain rbl2, stronger effect = lower value 0.981 | S. cerevisiae deletion strains, locus YOR270C, strain vph1, stronger effect = lower value 0.97 | S. cerevisiae deletion strains, locus YOR290C, strain snf2, stronger effect = lower value 0.943 | S. cerevisiae deletion strains, locus YOR316C, strain cot1, stronger effect = lower value 0.971 | S. cerevisiae deletion strains, locus YPL051W, strain arl3, stronger effect = lower value 0.995 | S. cerevisiae deletion strains, locus YPL078C, strain atp4, stronger effect = lower value 0.99 | S. cerevisiae deletion strains, locus YPL106C, strain sse1, stronger effect = lower value 0.914 | S. cerevisiae deletion strains, locus YPL240C, strain hsp82, stronger effect = lower value 0.979 | S. cerevisiae deletion strains, locus YPL256C, strain CLN2, stronger effect = lower value 0.954 | S. cerevisiae deletion strains, locus YPR119W, strain clb2, stronger effect = lower value 0.978 | S. cerevisiae deletion strains, locus YPR141C, strain kar3, stronger effect = lower value 0.973 | S. cerevisiae deletion strains, locus YPR163C, strain tif3, stronger effect = lower value 0.981 | S. cerevisiae deletion strains, locus YPR167C, strain met16, stronger effect = lower value 0.971 | S. cerevisiae deletion strains, strain wtn01, stronger effect = lower value 0.981 | S. cerevisiae strains, strain wild type, stronger effect = lower value 0.995
